Sampled rows, rich in hits. Any-hit rate of the full collection: about 2.3%.
USP1 inh: USP1/UAF1 (human) deubiquitinase inhibition; O94782; recombinant USP1/UAF1, Ub-Rhodamine cleavage fluorescence; Potency, µM (highest dose often 57.1 µM), without a hit: at the highest dose activity change, negative = inhibition, hits mostly inhibitors; 390,000 tested, 0.23% active; AID 743255; also: potency is read from the fitted curve at half-maximal effect; nearly all actives have a fitted effect of over 60% in size
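USP1/UAF1 complex (1 nM) preincubated 15 min at room temperature with compound, then Ub-Rho substrate (150 nM final) added. Kinetic fluorescence at 480/540 nm over 6 reads at 60 s intervals; 50 mM HEPES pH 7.8, 0.5 mM EDTA, 0.1 mg/ml BSA, 1 mM TCEP, 0.01% Tween-20.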
Tau FP inhib: tau fibrillization inhibition (FP) | P10636 | K18 P301L tau heparin fibrillization, Alexa594 FP, 6 h | Potency, µM (titrated, usually from 57.7 µM), for the others: at the highest dose activity, negative = inhibition, hits mostly inhibitors | 280,000 tested, 0.39% active; also: potency is read from the fitted curve at half-maximal effect; nearly all actives have a fitted effect of over 55% in size
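Heparin (20 uM) drove fibril formation of recombinant tau K18 P301L, 15 uM unlabeled with 0.24 uM Alexa 594 label, for 6 hr at 37 C in 100 mM sodium acetate pH 7. Fluorescence polarization (555/632 nm) read 1 hr after 30 uM ThT.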
Coupling enz: coupling enzyme interference in Giardia aldolase counter-screen; coupling enzyme system counterscreen, AmpLite Red fluorescence; activity change, negative = inhibition, % at 58.2 µM, hits read low; AID 2472; 290,000 tested, 0.67% active; in the data active = activity change below about -30%
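First, compound is pin-transferred into glyceraldehyde-3-phosphate coupling-enzyme reagent at 57.5 uM final and held 10 min at RT. Next, substrate, coupling system and AmpLite Red are added. After 20 min RT, fluorescence (525/598 nm) is read.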
Tau ThT inhib: blocks human tau fibril formation measured by thioflavin T | P10636 | recombinant tau K18 P301L, heparin-induced fibrillization, ThT fluorescence | 270,000 tested, 2.1% active | AID 1460 | Potency, µM (top dose mostly 57.4 µM), for inactives: top-dose activity, negative = inhibition, hits mostly inhibitors; also: potency is read from the fitted curve at half-maximal effect; nearly all actives have a fitted effect of over 55% in size
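Heparin-induced (20 uM) aggregation of recombinant human K18 P301L tau, 15 uM unlabeled with 0.24 uM labeled, pH 7 acetate buffer, 6 hr at 37 C with compound. Fibrils quantified by 30 uM ThT fluorescence after 1 hr ambient incubation.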
Tau fluor cs: counter-screen for tau fibril formation inhibitors | AID 1463 | 280,000 tested, 0.93% active | tau K18 P301L Alexa594 fluorescence, heparin fibrillization | Potency, µM (titrated, usually from 57.7 µM), for the others: at the highest dose activity change, negative = decrease; also: potency is read from the fitted curve at half-maximal effect; nearly all actives have a fitted effect of over 55% in size
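Human tau K18 P301L (15 uM unlabeled, 0.24 uM Alexa 594-labeled) in 100 mM sodium acetate pH 7 with 20 uM heparin, 6 hr at 37 C. ThT 30 uM added, 1 hr ambient; Alexa 594 FP and total fluorescence read at 555/632 nm.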
Numbers without * were called inactive; ? = inconclusive; / = not tested or not shown; [ ] = remark or other dose. Unless noted, calls follow the shape of the dose curve; as a rule, active = well fitted curve in the direction sought with a large enough effect; inconclusive = small, poorly fitted or top-dose-only effect, or another doubt; inactive = no such curve, though single readings can be large; an effect the other way counts as inactive or inconclusive. % is scaled to controls: 0 for no effect and ±100 for the full control effect.

SMILES	USP1 inh	Tau FP inhib	Coupling enz	Tau ThT inhib	Tau fluor cs
COc1ccc(C(=O)NCc2ccc3c(c2)CCN3C(C)=O)c(OC)c1	-12.1%	-15.6%	/	?	1.2%
COc1ccc(Nc2nc(-c3cc4cccc(OC)c4oc3=O)cs2)cc1	-13.8%	11.1%	-0.1	?	?
CCc1ccc(-n2c(SCc3cccc(F)c3)nc3[nH]ncc3c2=O)cc1	?	-10.6%	/	-10.3%	-28.5%
Cc1nc2ccc(S(=O)(=O)NC(CC(C)C)C(=O)N3CCN(c4ccc(F)cc4)CC3)cc2s1 (stereo not drawn)	8.8%	-0.6%	/	-16.8%	-21.9%
CC1CCN(S(=O)(=O)c2ccc(C(=O)Nc3nc4ccc(F)cc4s3)cc2)CC1	?	-12.4%	/	12.5%	-2.4%
Cc1coc2c1C(=O)C(=O)c1c-2ccc2c(C)cccc12	28.2µM*	?	-55.0*	2µM*	-28.5%
COc1ccc2nc3cccc(OC)c3nc2c1	?	?	-39.2*	15.8µM*	-25.7%
CCCCC(=O)Nc1nnc(S(=O)(=O)N(CC)c2ccccc2)s1	-21.4%	/	5.6	/	/
COCCNC(=O)c1ccc(Cn2c(SCC(=O)NC(C)C)nc3ccccc3c2=O)cc1	-11.0%	-4.5%	/	0.6%	-0.8%
CC(C)C(=O)Nc1ccccc1C(=O)OCc1cc(=O)n2nc(C3CC3)sc2n1	?	2.4%	/	-11.9%	0.0%
O=C(NCc1ccccc1)c1c[nH]c2ccc(S(=O)(=O)Nc3ccc4c(c3)OCCO4)cc2c1=O	2.8%	?	-1.9	-10.0%	10µM*[quencher]
O=C(Nc1ccc(Cl)cc1Cl)c1cc(S(=O)(=O)N2CCN(c3ccccc3F)CC2)ccc1F	-11.0%	?	/	5.4%	-5.0%
COc1ccc(CCNC(=O)C(=O)NCC(c2cccs2)S(=O)(=O)c2ccc(C)cc2)cc1 (stereo not drawn)	-19.7%	-14.1%	/	0.6%	-7.7%
CCN(c1ccccc1)S(=O)(=O)c1nnc(NC(=O)c2cccs2)s1	-5.8%	?	/	2.24µM*	-13.3%
COc1ccccc1[C@H]1C(c2ccc(F)cc2)=NN(c2ccccc2)[C@@H]1CO	-31.4%	?	-5.6	?	?
CCc1ccc(NC(=O)C2CCN(S(=O)(=O)c3ccc4[nH]c5c(c4c3)CCCCC5)CC2)cc1	?	3.1%	/	8.6%	?
C[n+]1ccc(/C=C/c2c[nH]c3ccc(F)cc23)cc1	28.2µM*	/	-13.6	/	/
Cc1ccc(-c2cc(C(=O)N3CCN(S(=O)(=O)c4ccc(Br)cc4)CC3)[nH]n2)c(C)c1	?	-8.4%	/	10.4%	9.6%
C[C@@H]1C(c2cccc(Cl)c2)=NN(c2ccccc2)[C@H]1C(=O)N1CCOC1=O	-26.9%	13.3%[81.3 µM]	-0.7	-7.5%[81.4 µM]	?
NC(=O)c1cc2c3ccccc3ccn2c1-c1ccccc1	-25.1%	?	-0.7	14.1µM*	14.1µM*[quencher]
Cc1cc(C)c2c(=O)n(CC(=O)Nc3ccc(Br)c(C)c3)sc2n1	-0.2%	?	4.7	?	?
COc1cc(/C=N/Nc2nc3ccccc3s2)cc([N+](=O)[O-])c1O	-24.9%	-9.6%	-1.3	1.78µM*	14.1µM*[quencher]
C/C(=N\NC(N)=S)c1ccc(-n2ccnc2)cc1	-17.8%	-2.5%	8.1	?	-0.1%
CCOC(=O)c1ccc(NC(=O)c2cn(-c3ccccc3)nc2-c2ccc(OC)c(OC)c2)cc1	-27.3%	10µM*	/	?	?
CCCOc1cc(C)nc(-c2ccccc2O)n1	-5.7%	-1.8%	3.9	15.8µM*	?
SMILES	USP1 inh	Tau FP inhib	Coupling enz	Tau ThT inhib	Tau fluor cs
Oc1ccc(N2CCN(C(=S)NCCc3ccccc3)CC2)cc1	5.8%	13.3%	-1.2	14.1µM*	-26.8%
Cc1c(N)cc(N)cc1C(=O)O	-10.2%	-9.8%	-34.7*	/	-7.8%
COc1ccc(CNC(=O)CCNS(=O)(=O)c2ccc3c(c2)CCCC(=O)N3)cc1	-4.9%	-9.3%	/	-3.3%	-6.8%
Cc1cc2c(nc1C)CCCN2C[C@H](O)CN1CCCc2nc(-c3ccc(Br)cc3)ccc21	/	2.8%[11.6 µM]	2.8	?	-21.3%[11.6 µM]
COc1ccc2c(c1)c1c(c(=O)n(-c3cccc(C)c3)c(=O)n1CC(=O)NCCC1=CCCCC1)n2C	-18.2%	-7.5%	/	-5.7%	-20.5%
Clc1ccc(-c2ccc(/C=N/Nc3nncc(-c4ccccc4)n3)o2)cc1	-17.2%	-2.7%	-4.1	2.24µM*	-27.1%

Bioassay records from PubChem BioAssay.
